From publication PMC12136788
Residue numbers refer to the chain shown, from its start. The full ranking holds about 24,000 sequences; the median of “enrichment r” is about 0.99, and the highest 2% start at about 3.7. The sample as a whole holds a higher share of the highest values than the screen did.

T1: UNK ZnF1-3 (human, UniProt Q9C0B0 31-174)
T1 sequence: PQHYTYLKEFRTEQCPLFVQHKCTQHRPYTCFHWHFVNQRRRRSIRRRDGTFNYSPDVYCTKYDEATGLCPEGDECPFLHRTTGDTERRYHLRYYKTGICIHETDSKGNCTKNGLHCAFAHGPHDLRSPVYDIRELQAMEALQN

B1: 65775431_65775551_264_CDS_ENSG00000116675_ENST00000371069|human|control|control (ssRNA)
RNA: GGGAGUUCUACAGUCCGACGAUCCACUCUCUGCUUGCCGCCAACCCCGCCGCUUCCCGCACUUAAGUCCCCGUUACUGUCCACCAGCUGCAAAGAUUCAUAACCAUCGUUGCUGGUCUUUUUCCGGUAGCUCCCGAGGAGGCUCAACAGAGGAUUGAGCAUCA
B2: chr4:42581876:42581877:-_ENSG00000124406_ENST00000264449|hu_hu|FALSE|FALSE (ssRNA)
RNA: GGGAGUUCUACAGUCCGACGAUCGCCACCAUAGUUUAGAUUGAGAUACCAGUCUUUUCCAGAAUGCCUUCGAUUCCAAAUGGCUGAGCCCACAGAACAGACAAGAGACAUGGCAAUUAAGAUACAAAAUAAAAUCAAAAUUUGCAACAGAGGAUUGAGCAUCA
B3: chr21:34924512:34924513:+_ENSG00000159140_ENST00000381679|hu_mus|motif|central (ssRNA)
RNA: GGGAGUUCUACAGUCCGACGAUCAGAUGACAUCAUGGAACGUUCUGCAGCAUAGGACAUCAUCAUAGAACGUCUAGAUGCGGACAUCAAGGGUCUAGGUGCUAACCUGUAUGGCCUAGGUGCUAUCCUAUAGGACCUGGGUGCCAACAGAGGAUUGAGCAUCA
B4: 122452171_122453414_3711_CDS_ENSMUSG00000034602_ENSMUST00000073792|mouse|control|control (ssRNA)
RNA: GGGAGUUCUACAGUCCGACGAUCUCGGUCCAGUAGAUGAAAGAGUACCUUCCAAAUAACGGUGUGCCAGGUGGAGUGCUGCAGCAGGGUCCCGUGCGCUCCGAUCGUGGAGAACAGGGUCUGCCCUGCGCUCUUCCUCACGGCCAACAGAGGAUUGAGCAUCA
B5: chr17:56552419:56552420:-_ENSMUSG00000013236_ENSMUST00000086828|mus_mus|mus_mus_mus_hu_False|48_58 (ssRNA)
RNA: GGGAGUUCUACAGUCCGACGAUCAAAAAAUACACUAUUUAAAAAAAAUGAAAUGUCACGGGAUACAGUUACACUGACACUAUUAAAAAAAAAUAAGAUUCUGGUCCCAGCCCAGUGUCCCCAGGCUGCAGAGCGGGGAGGAGCCAACAGAGGAUUGAGCAUCA
B6: chr17:56552419:56552420:-_ENSMUSG00000013236_ENSMUST00000086828|mus_mus|mus_mus_mus_hu_False|48_48 (ssRNA)
RNA: B5 RNA with C77G, C79G, A81U
B7: chr17:56552419:56552420:-_ENSMUSG00000013236_ENSMUST00000086828|mus_mus|mus_mus_mus_hu_False|48_98 (ssRNA)
RNA: B5 RNA with U38A, U39A, C77G, C79G, A81U
B8: chr17:56552419:56552420:-_ENSMUSG00000013236_ENSMUST00000086828|mus_mus|mus_mus_mus_hu_False|1_48 (ssRNA)
RNA: B5 RNA with C77G, C79G, A81U, A138C, G139A, C143G
B9: 35626089_35772405_348_CDS_ENSG00000108100_ENST00000265375|human|control|control (ssRNA)
RNA: GGGAGUUCUACAGUCCGACGAUCGUCCGUCUGAGAUUUACUGAGGAAUAUUGUGCUGGCCCGAGGAUGAUCUGAAGGAUUGAAUUCCAUGUUCAAAUCGUCUAUGUUCUCCCGGUCGCUGAUGUGCUGCAGGUUGCAGCCCGUCAACAGAGGAUUGAGCAUCA
B10: chr2:216981417:216981418:+_ENSG00000079246_ENST00000392132|hu_hu|hu_hu_hu_mus_True|18_98 (ssRNA)
RNA: GGGAGUUCUACAGUCCGACGAUCCUGAUACUGGUCCCCACCAGAAAGGGCAUUAUCAGUGCCAUCUGUGCCAUAGAGGACUAACGCAAUCUCAUCUUUGCUCUCCGAAAAUACCUGUCGCUGUACAAACAUAGUCAUCACUUUCAACAGAGGAUUGAGCAUCA
B11: chr11:48616917:48616918:+_ENSMUSG00000020372_ENSMUST00000020640|mus_mus|FALSE|FALSE (ssRNA)
RNA: GGGAGUUCUACAGUCCGACGAUCGACGAUGAUAGGGUUGCUGCUGUUCGGGGAGAAGCGGACACAAGACACCCAUUCUGAAUGACUCUCAUCCUGGACCGUGUACUUGCAGACACCCAGAGUAUUCCAUAACUUUAUGGUCUUCAACAGAGGAUUGAGCAUCA
B12: chr15:81680702:81680703:-_ENSMUSG00000048546_ENSMUST00000050467|mus_mus|motif|central (ssRNA)
RNA: GGGAGUUCUACAGUCCGACGAUCGAGAGAGAGUUGAGGCUAGGGCCAGACUUAUUUGGGUGGCAGGCCCUGAGAAGACAGCGGGGUUGGGGGUUGUGGACACGGGGGUGGAGGGUGGGGGGGUGUCAGCCUCUCCCUGUUUCACAACAGAGGAUUGAGCAUCA
B13: chr14:66974463:66974464:+_ENSMUSG00000022044_ENSMUST00000074523|mus_hu|mus_mus_mus_hu_False|88_88 (ssRNA)
RNA: GGGAGUUCUACAGUCCGACGAUCUUGUAGGACGACUUAUUCAGGGGAUCAGACAAGAAGCAGGAGCAGAACAAGGACACCAGCGGGAGCUCCUUCAUCUUCUCUUUGUAGGCAGCAAGGGUCAUGUUUCUGGGAUCUGGUGGCCAACAGAGGAUUGAGCAUCA
B14: 157127611_157127731_2631_3pUTR_ENSMUSG00000026469_ENSMUST00000027741|mouse|control|control (ssRNA)
RNA: GGGAGUUCUACAGUCCGACGAUCAUUAAAAGUAGCUUUGUGGAGGAGGUGCUGCUCCAAGCUGCACUUUCCCUGCAAGUGCUGCCAGUGUCUCUGCACUGGCUAUGAAGGAAGGGAAAAACUCUCCAUAGAAACUGACAGAAACAACAGAGGAUUGAGCAUCA
B15: chrX:71549400:71549401:+_ENSMUSG00000019087_ENSMUST00000019231|mus_hu|mus_mus_mus_hu_False|28_68 (ssRNA)
RNA: GGGAGUUCUACAGUCCGACGAUCGCAGUAGGAAGAGGGAAGCUCUUCAGUCCAGUGCGCUGCAGGGAGAAACAUGAACAACACGGACACCGUCCCACCCUCAACCCUCUCAGGUGUACAGGGUCACACAAUCUGGGUCAAAGACAACAGAGGAUUGAGCAUCA
B16: chr22:32879901:32879902:+_ENSG00000100225_ENST00000397426|hu_mus|hu_hu_hu_mus_False|78_78 (ssRNA)
RNA: GGGAGUUCUACAGUCCGACGAUCCUCUUCCAUACUCAUGGCAUCCUGAAUUGACUCAGCUUCAAAAUUUUGACUAGGCCCUUCCAUACUGUCAUCAGUCCAGGCAUCAAAUGGGGUGGCCUGUCCUUGGGAUGAAUCAGUCCCCAACAGAGGAUUGAGCAUCA
B17: chr14:67424093:67424094:-_ENSMUSG00000022048_ENSMUST00000022629|mus_hu|motif|central (ssRNA)
RNA: GGGAGUUCUACAGUCCGACGAUCGAGAGACGGGGUGUGGGGCCCCAAGGGGGACCCCAUGAACUGGCUGCUCCACAGUAACGGUCACAGGCUCUUAAAAAAAAAAACAAAAAAAAAAAAAGGAAGGAAGAAAGAAGUCUCAGACAACAGAGGAUUGAGCAUCA
B18: 23240013_23240133_1240_CDS_ENSG00000136243_ENST00000258742|human|control|control (ssRNA)
RNA: GGGAGUUCUACAGUCCGACGAUCACUACCAAAACCAGCCACAGAACUGCCACCUCCAAAGGCUGGGGCCACUGGAGCUCUGACAGGACCUGUUGCCAAGGAAGCUGGAAGUCCUGAAAAUCCAGGUGAUCCAAAACUGGAAGCCAACAGAGGAUUGAGCAUCA
B19: chr7:143080189:143080190:+_ENSG00000159840_ENST00000392910|hu_hu|FALSE|FALSE (ssRNA)
RNA: GGGAGUUCUACAGUCCGACGAUCUGGGGCUCCAGGACUGAACUUGGAAGCCACAGGAGUAAACUUAGGAGUCACUGGAGAAAACUUAGGGGCUGGAGCCGGAGAUGAGGCUGGGGGCCCUCGGGGCUGGGUGUUAGCCAAAGACAACAGAGGAUUGAGCAUCA
B20: chr8:73282188:73282189:+_ENSMUSG00000031840_ENSMUST00000034301|mus_hu|FALSE|FALSE (ssRNA)
RNA: GGGAGUUCUACAGUCCGACGAUCUAGGGUGUCAUCUGGCCCCUCUUCACAACUGACAACUGUGGAUGGGGGUGAAUUUUAAAAAAAGGCGGGGGGGGGGGGUUCAGGAGGGUGAGCGGUGAGUUCACGGGGCCACGAGACACCCAACAGAGGAUUGAGCAUCA
B21: chr14:67424093:67424094:-_ENSMUSG00000022048_ENSMUST00000022629|mus_hu|FALSE|FALSE (ssRNA)
RNA: B17 RNA with G82U, G83A
B22: 34053828_34053948_230_3pUTR_ENSMUSG00000051390_ENSMUST00000053429|mouse|control|control (ssRNA)
RNA: GGGAGUUCUACAGUCCGACGAUCUGGUCACCUCAGGGAAGGACACGUGUACCACUGCAGCUGCCGGCAGAGGCAGUGGCGGUGGAGCCAGUGACAGAGGCAGUGGGAGUGUGGCCCCACUGGGUGACAGAGCAGACGGCUCCACAACAGAGGAUUGAGCAUCA
B23: chr6:43255143:43255144:+_ENSG00000146216_ENST00000259750|hu_mus|FALSE|FALSE (ssRNA)
RNA: GGGAGUUCUACAGUCCGACGAUCUCCUAGGCCUCCCCUUCUUUCAAUCUCCAAACCUGGGUGUUGUUGGUCCUACGGCAGAAGGGAGACUGAGGGGGGCACCUACACUCACAGUUAGGUUGGUGGCAAGGGGCAGGCCCAGGGCAACAGAGGAUUGAGCAUCA

Molecular target: T1, UNK ZnF1-3
Experiment: nsRBNS (natural sequence RNA bind-n-seq); RBNS binding buffer (assumed for nsRBNS): 25 mM Tris pH 7.5, 150 mM KCl, 3 mM MgCl2, 0.01% Triton X-100, 500 ug/ml BSA, 20 U/ml SUPERase-In, 4 C; UNK is unkempt and MSI1 is Musashi-1; names of the RNAs are library labels; protein concentration not given here; high values mean tight binding

Compared with B1, B2 is higher in binding signal: 0.845 enrichment R for the first, 3.52 enrichment R for the second.

Going from B3 to B4, the binding signal falls from 0.683 enrichment R to 0.594 enrichment R.

Compared with B5, B6 is lower in binding signal: 8.56 enrichment R for the first, 7.18 enrichment R for the second.

Compared with B7, B8 is lower in binding signal: 11.1 enrichment R for the first, 3.79 enrichment R for the second.

Compared with B9, B10 is higher in binding signal: 0.777 enrichment R for the first, 1.16 enrichment R for the second.

First: B11
Second: B12
The binding signal of the first is lower: 0.907 enrichment R for the first, 4.46 enrichment R for the second.

Compared with B13, B14 is lower in binding signal: 2 enrichment R for the first, 0.603 enrichment R for the second.

Going from B15 to B16, the binding signal falls from 1.64 enrichment R to 1.23 enrichment R.

Compared with B17, B18 is lower in binding signal: 7.78 enrichment R for the first, 1.23 enrichment R for the second.

Going from B19 to B20, the binding signal rises from 1.45 enrichment R to 4.04 enrichment R.

First: B21
Second: B22
The binding signal of the first is higher: 20.5 enrichment R for the first, 0.895 enrichment R for the second.

B23 showed a binding signal of 0.766 enrichment R.
